Tested on: Vero E6 infected with SARS-CoV-2
Test: inhibition of SARS-CoV-2 cytopathic effect; higher = more antiviral protection, active = above 15
Conditions: 48 h

Measured: inhibition of SARS-CoV-2 cytopathic effect

CC(C)c1cc2c(cc1S(=O)(=O)O)[C@@]1(C)CCC[C@@](C)(C(=O)O)[C@@H]1CC2 [ecabet]
inactive: 1 nM -2.02% | 8.33 nM 0% | 100 nM -1.76% | 833.33 nM 0.14% | 10000 nM -0.11%

N#Cc1ccc(N2CCN(C(=O)COc3ccc4[nH]cc(CCN)c4c3)CC2)cc1 [donitriptan]
inactive: 1 nM -0.48% | 8.33 nM -0.51% | 100 nM 0.51% | 833.33 nM -0.87% | 10000 nM 1.77%

C[C@@]12CC[C@@H]3[C@@](CC[C@H]4[C@@]3(C)CCC[C@@]4(C)C(=O)O)(CC1=O)C2 [isosteviol]
inactive: 1 nM -1.01% | 8.33 nM 3.07% | 100 nM -0.69% | 833.33 nM 0.69% | 10000 nM 1.55%

CCN(CC)CC1CCN(c2ncc3ncnc(Nc4ccc(F)c(Cl)c4)c3n2)CC1
inactive: 1 nM 1.37% | 8.33 nM 1.44% | 100 nM -3% | 833.33 nM -7.12%
active: 10000 nM 21.6%

CC(C)OC(=O)CNC(=O)[C@H](CS)NC(=O)CC[C@H](N)C(=O)O [glutathione-monoisopropyl-ester]
inactive: 1 nM -0.48% | 8.33 nM 2.43% | 100 nM -0.65% | 833.33 nM 0.55% | 10000 nM 2.32%

N[C@@H](Cc1ccc(O)cc1)C(=O)O [plovamer-acetate]
inactive: 1 nM -8.12% | 8.33 nM -7.1% | 100 nM -9.88% | 833.33 nM -9.04% | 10000 nM -5.19%

N[C@H](C(=O)O)[C@H](O)c1ccc(O)c(O)c1 [droxidopa]
inactive: 1 nM 1.22% | 8.33 nM 3.16% | 100 nM 5.47% | 833.33 nM 1.07% | 10000 nM -5.92%

CC(=O)NC[C@H]1CN(c2ccc(N3CCN(C(=O)CO)CC3)c(F)c2)C(=O)O1 [eperezolid]
inactive: 1 nM -1.15% | 8.33 nM -0.41% | 100 nM -0.04% | 833.33 nM 0.64% | 10000 nM 0.19%

CC(=O)CC/C=C(\C)CC/C=C(\C)CC/C=C(\C)CCC=C(C)C [teprenone]
inactive: 1 nM -0.07% | 8.33 nM 1.34% | 100 nM -1.34% | 833.33 nM 1.98% | 10000 nM 0.16%

CCCCCCCC/C=C\CCCCCCCC(N)=O [oleamide]
inactive: 1 nM -2.29% | 8.33 nM -1.34% | 100 nM -3.82% | 833.33 nM 0.76% | 10000 nM 0.18%

c1ccc2c(Cc3c[nH]c4ccccc34)c[nH]c2c1 [3,3'-diindolylmethane]
inactive: 1 nM 0.74% | 8.33 nM 0.3% | 100 nM 4.3% | 833.33 nM 4.76% | 10000 nM 3.8%

O=C(CCCN1CCC(n2c(=O)[nH]c3ccccc32)CC1)c1ccc(F)cc1 [benperidol]
inactive: 1 nM 0.17% | 8.33 nM -0.44% | 100 nM -0.77% | 833.33 nM 2.15% | 10000 nM -4.28%

CC(=O)Nc1ccc(OCC(O)CNC(C)C)cc1 (stereo not given) [practolol]
inactive: 1 nM 0.44% | 8.33 nM 0.3% | 100 nM 0.26% | 833.33 nM 2.84% | 10000 nM 5.44%

COc1ccc2cccc(CCNC(C)=O)c2c1 [agomelatine]
inactive: 1 nM -0.83% | 8.33 nM 0.82% | 100 nM -2.18% | 833.33 nM -1.63% | 10000 nM 0.7%

C=CC(=O)N1CCC[C@@H](n2nc(-c3ccc(Oc4ccccc4)cc3)c3c(N)ncnc32)C1 [ibrutinib]
inactive: 1 nM -2.27% | 8.33 nM -1.2% | 100 nM 0.01% | 833.33 nM -0.37% | 10000 nM 1.62%

Cn1cnc2c(NCc3ccccc3)nc(NCCO)nc21 [olomoucine]
inactive: 1 nM 1.4% | 8.33 nM 1.88% | 100 nM 1.77% | 833.33 nM -0.46% | 10000 nM -0.63%

CC1(C)S[C@@H]2[C@H](NC(=O)C(C(=O)O)c3ccccc3)C(=O)N2[C@H]1C(=O)O (stereo not given in full) [carbenicillin]
inactive: 1 nM 2.76% | 8.33 nM 1.83% | 100 nM 0.55% | 833.33 nM 2.42% | 10000 nM 0.1%

COCCCC/C(=N\OCCN)c1ccc(C(F)(F)F)cc1 [fluvoxamine]
inactive: 1 nM 6.3% | 8.33 nM 3.03% | 100 nM -1.16% | 833.33 nM -0.69% | 10000 nM -6.73%

O=C1[C@@H]2[C@H]3CC[C@H](C3)[C@@H]2C(=O)N1C[C@@H]1CCCC[C@H]1CN1CCN(c2nsc3ccccc23)CC1 [lurasidone]
inactive: 1 nM -0.28% | 8.33 nM 0.05% | 100 nM 1.73% | 833.33 nM 3.11% | 10000 nM -6.2%

COC(=O)C[C@](O)(CCCC(C)(C)O)C(=O)O[C@@H]1C(OC)=C[C@]23CCCN2CCc2cc4c(cc2[C@H]13)OCO4 [homoharringtonine]
inactive: 1 nM 1.04% | 8.33 nM 2.85% | 833.33 nM 4.43% | 10000 nM -23.7%
active: 100 nM 26.2%

NC(N)=Nc1nc(CSCCN/C=N/S(=O)(=O)c2ccc(Br)cc2)cs1 [ebrotidine]
inactive: 1 nM -0.49% | 8.33 nM 1.21% | 100 nM 5.48% | 833.33 nM -0.19% | 10000 nM -2.58%

O=C1c2ccccc2-n2c1nc1ccccc1c2=O [tryptanthrin]
inactive: 1 nM 3.12% | 8.33 nM -0.23% | 100 nM 0.33% | 833.33 nM 0.62% | 10000 nM 0.39%

C1=C2CCCN[C@H]2[C@@H]2C[C@H]1[C@H]1CCCCN1C2 [aloperine]
inactive: 1 nM -0.36% | 8.33 nM 2.25% | 100 nM -0.38% | 833.33 nM 0.5% | 10000 nM -1.11%

O=C(COP(=O)(O)O)[C@@H](O)[C@H](O)[C@H](O)COP(=O)(O)O [fosfructose]
inactive: 1 nM -6.09% | 8.33 nM -3.73% | 100 nM -0.5% | 833.33 nM 1.38% | 10000 nM -1.68%

CN1CC(O)C2=C/C(=N/NC(N)=O)C(=O)C=C21 (stereo not given) [carbazochrome]
inactive: 1 nM 2.27% | 8.33 nM 3.04% | 100 nM -0.28% | 833.33 nM -1.11% | 10000 nM 0.54%

Oc1cc(O)c2cc(O)c(-c3cc(O)c(O)c(O)c3)[o+]c2c1 [delphinidin]
inactive: 1 nM -3.03% | 8.33 nM -3.65% | 100 nM -0.94% | 833.33 nM -1.2% | 10000 nM -3.76%

CCCCOC(=O)c1cc2c(cn1)[nH]c1ccccc12 [beta-CCB]
inactive: 1 nM -1.28% | 8.33 nM -1.62% | 100 nM -0.04% | 833.33 nM -2.91% | 10000 nM -5.4%

Nc1nccc(-c2c(-c3ccc(F)cc3)ncn2C2CCCCC2)n1
inactive: 1 nM 3.7% | 8.33 nM 3.92% | 100 nM -2.24% | 833.33 nM -0.2% | 10000 nM 1.35%

COc1ccccc1N1CCN(CCCNc2cc(=O)n(C)c(=O)n2C)CC1 [urapidil]
inactive: 1 nM 0.14% | 8.33 nM -1.36% | 100 nM -0.45% | 833.33 nM 2.04% | 10000 nM -0.1%

CN1C(=O)OC(C)(C)C1=O [trimethadione]
inactive: 1 nM -3.89% | 8.33 nM -1.8% | 100 nM -2.46% | 833.33 nM -3.14% | 10000 nM -1.97%

Cc1ccc([N+](=O)[O-])cc1O [2-methyl-5-nitrophenol]
inactive: 1 nM -2.8% | 8.33 nM -2.93% | 100 nM -4.49% | 833.33 nM -3.09% | 10000 nM -2.25%

FC(F)(F)c1cccc(-c2noc(-c3cc(-c4ccccc4)c(C(F)(F)F)s3)n2)c1
inactive: 1 nM 1.19% | 8.33 nM 0.95% | 100 nM -0.54% | 833.33 nM 1.01% | 10000 nM 1.68%

NCC(O)(CS(=O)(=O)O)c1ccc(Cl)cc1 (stereo not given) [2-hydroxysaclofen]
inactive: 1 nM 0.19% | 8.33 nM 1.62% | 100 nM -0.08% | 833.33 nM 3.7% | 10000 nM 0.53%

C[C@H](NCc1ccc(OCc2cccc(F)c2)cc1)C(N)=O [safinamide]
inactive: 1 nM 4.62% | 8.33 nM 5.34% | 100 nM 2.52% | 833.33 nM 0.07% | 10000 nM -0.48%

Cc1cccc(C)c1NC(=O)CN1CCN(CCCC(c2ccc(F)cc2)c2ccc(F)cc2)CC1 [lidoflazine]
inactive: 1 nM -2.3% | 8.33 nM 0.7% | 100 nM 0.47% | 833.33 nM -1.87% | 10000 nM -10.2%

CC(OC(=O)NCC1(CC(=O)O)CCCCC1)OC(=O)C(C)C (stereo not given) [gabapentin-enacarbil]
inactive: 1 nM -7.45% | 8.33 nM -8.92% | 100 nM -4.27% | 833.33 nM -4.9% | 10000 nM -8.44%

CCN(CC)C(=O)N1CCN(C)CC1 [diethylcarbamazine]
inactive: 1 nM -4.87% | 8.33 nM -4.75% | 100 nM -2.46% | 833.33 nM 0.55% | 10000 nM -2.31%

CC1=C(/C=C/C(C)=C/C=C/C(C)=C/C(=O)O)C(C)(C)CCC1 [tretinoin]
inactive: 1 nM 1% | 8.33 nM -1.08% | 100 nM -0.09% | 833.33 nM 2.67% | 10000 nM 7.6%

C[C@]12CC[C@H](O)CC1=CC[C@@H]1[C@@H]2CC[C@]2(C)C(n3cnc4ccccc43)=CC[C@@H]12 [galeterone]
inactive: 1 nM -0.79% | 8.33 nM 0.99% | 100 nM 0.05% | 833.33 nM -5.02% | 10000 nM -6.94%

C#CC[C@H](c1nc2cc(Cl)ccc2c(=O)n1Nc1ccccc1)N(CCCN)C(=O)c1cccc(Cl)c1F
inactive: 1 nM -0.8% | 8.33 nM -0.99% | 100 nM 0.22% | 833.33 nM 1.38% | 10000 nM -9.07%
